PubChem BioAssay (NCI)
The panel holds about 83,000 compounds, 20% with a hit somewhere; the sample as a whole holds those more often.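 The endpoint reported here, percent growth, reads 100 for growth as untreated, 0 for no net growth and -100 for all cells dead.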 Activity calls are given as the source filed them.

System: NCI-H23 lung
Test: NCI-60 one-dose screen, 48 h (100 = growth as untreated, 0 = no growth, -100 = all killed)
Conditions: 10 µM unless noted
Procedure: Growth inhibition of the NCI-H23 human Non-Small Cell Lung tumor cell line is measured as a screen for anti-cancer activity. Cells are grown in 96 well plates and exposed to the test compound for 48 hours. Compounds are tested at a single concentration, which is 10^-5 M for most compounds. The reported endpoint is percent growth (GI% or GIPRCNT), where numbers from 0 - 100% represent growth inhibition, and numbers from -100% - 0 represent cell death. For example, a value of 40 represents 60% growth inhibition. A value of 0 means no net growth occurred over the course of the experiment. A value of -40 indicates 40% of cells at the beginning of the experiment died by the end of the experiment. A value of -100 means all cells are dead at the end of the experiment.
NCI-60 Human Tumor Cell Lines Screen was performed using the standard one-dose NCI protocol, which is described in more detail at https://dtp.cancer.gov/discovery_development/nci-60/default.htm.
Compounds with GIPRCNT values below 10 were considered active. Activity score was based on GIPRCNT using the following formula: […]
Score is 0 for GIPRCNT values of 100 or above, 50 for GIPRCNT values of 0, and 100 for GIPRCNT values of -100.

SMILES | growth
COc1cc2nc(Cl)nc(Nc3cccc(C4=Nc5c(N)nc(N)nc5NC(c5ccc(Br)cc5)C4)c3)c2cc1OC (stereo not given) | 91% (inactive)
NC/C(=C/F)COc1ccc2nc(NCc3cccnc3)oc2c1 | 92.8% (inactive)
COc1ccc(/C=C/C(=O)c2cc(S(N)(=O)=O)c(OC)cc2OC)cc1 | 74.7% (inactive)
Cc1ccc2c(c1)C13C(=C2Br)CCCN1C(=O)c1ccccc13 (stereo not given) | 92.8% (inactive)
C=C(C)[C@@H]1CC[C@]2(COC)CC[C@]3(C)[C@H](CC[C@@H]4[C@@]5(C)CCCNC(C)(C)[C@@H]5CC[C@]43C)[C@@H]12 | 59.6% (inactive)
CCOC(=O)c1c(Nc2ccccc2)nn2c(-c3ccc(OC)cc3)ccnc12 | 86% (inactive)
N#C/C(=C\c1ccc(-c2ccc(Cl)cc2Cl)o1)c1ccc(F)cc1 | 87.7% (inactive)
CCNC(=O)N1CCc2cc(OC)c(OCCc3ccc(OC)cc3)cc2C1c1ccc(Cl)cc1C (stereo not given) | 25.1% (inactive)
Nn1c(N/N=C/c2nc3ccccc3s2)n[nH]c1=S | 91.8% (inactive)
C=CCn1c(SCC(=O)Nc2ccc(C(=O)/C=C/c3cc(OC)c(OC)c(OC)c3)cc2)nnc1-c1c[nH]c2ccccc12 | -11% (active)
COc1cc(OC)c(S(N)(=O)=O)cc1C(C)=O | 106% (inactive)
CCn1c(SCC(=O)Nc2cccc(C(=O)/C=C/c3ccc(Br)cc3)c2)nc2ccccc2c1=O | 82.9% (inactive)
CCn1c2ccccc2c2cc(-n3nncc3-c3ccccc3)ccc21 | 7.25% (active)
CC1(COc2ccc3ncc(C#Cc4cncc(C(=O)Nc5cccc(C(F)(F)F)c5)c4)n3n2)COC1 | 60.9% (inactive)
Nc1nc(-c2cccc([N+](=O)[O-])c2)c(N=Nc2ccccc2)s1 | 70.2% (inactive)
CC1(C)CC[C@]2(C(=O)N3CCOCC3)CC[C@]3(C)C(=CC[C@@H]4[C@@]5(C)C/C(=C/c6ccccn6)C(=O)C(C)(C)[C@@H]5CC[C@]43C)[C@@H]2C1 | 60.2% (inactive)
CC(O)c1cc2ccccc2c(=O)o1 (stereo not given) | 99.8% (inactive)
C=CCn1c(-c2nc3ccc(C(=C(C#N)C#N)c4ccccc4)cc3[nH]2)cc2cc(Br)ccc21 | 46.9% (inactive)
Cc1ccc2c(c1)C(=O)/C(=C/c1cccc(F)c1)S2 | 101% (inactive)
CC(=O)C1=C(C)NC(NNC(N)=S)=NC1c1ccccc1 (stereo not given) | 92.8% (inactive)

SMILES | growth
C#CC(=O)N(c1ccc(OC)cc1OC)C(C(=O)NCC(=O)OCC)c1cccs1 (stereo not given) | -54.7% (active)
COc1ccc(C(=O)CSc2nc3c(c(Nc4ccc(S(N)(=O)=O)cc4)n2)CCCC3)cc1 | 88.1% (inactive)
Cc1ccc(NC(=O)CNc2cc(C(N)=O)cc(F)c2C)c(Cl)c1 | 86.9% (inactive)
CC(C)(C)CC(C)(C)n1nnnc1C(Nc1nccs1)c1cc2cccc3ccc4cccc1c4c32 (stereo not given) | 102% (inactive)
C#CCOC(=O)[C@@H]1CCCN1CC#C | 96.7% (inactive)
Cc1ccc(NC(=O)N[C@@H](Cc2cc(F)cc(F)c2)C(=O)NC2C(=O)N3C[C@H](O)C[C@H]3C(=O)N3CCCC[C@H]3C(=O)N[C@@H](CO)C(=O)N3C[C@H](C)C[C@H]3C(=O)O[C@H]2C)c(F)c1 (stereo not given in full) | 28.2% (inactive)
CCNC(=O)N1CCc2cc(OC)c(OCCc3ccc(OC)cc3)cc2C1c1ccc(OC)cc1C (stereo not given) | 29% (inactive)
COc1cccc2c1CN(C(=O)c1ccc(O)c(C(=O)N3Cc4ccc(OCCC[P+](c5ccccc5)(c5ccccc5)c5ccccc5)cc4C3)c1)C2 | 75.4% (inactive)
COc1cc(-c2nc(-c3ccccc3)[nH]c2-c2ccnc(NCCCNS(=O)(=O)c3cccc(F)c3)n2)ccc1Cl | 53.4% (inactive)
Cc1cc(C)c(N2C(=O)CC(Nc3ccc(Cl)cc3Cl)C2=O)c(C)c1 (stereo not given) | 104% (inactive)
COc1cc(-c2nn(C(C)(C)C)cc2-c2ccnc(NCCCNS(=O)(=O)c3ccccc3)n2)ccc1Cl | 74.4% (inactive)
COc1ccccc1N1CCN(C2=CC(=O)C(C)=C(C)C2=O)CC1 | 99.5% (inactive)
O=C(CCn1c[n+](CC(=O)c2ccc(-c3ccccc3)cc2)c2ccccc21)Nc1cccc2cccnc12 | 60.2% (inactive)
CCOc1ccc(NC2=C(Cl)C(=O)c3nc(C)ccc3C2=O)cc1 | -61% (active)
O=S(=O)(Nc1ccc2c(c1)OCO2)c1ccc(-c2cnc(C3CC3)o2)cc1 | 42% (inactive)
Cc1cccc2c3c(sc12)C(c1ccc(Cl)cc1)c1c(nc(CC(=O)Nc2ccccc2)[nH]c1=O)O3 (stereo not given) | 55.1% (inactive)
C=C(C=O)[C@@H]1CC[C@]2(C)[C@H](C(=O)C=C3[C@H]4C[C@](C)(C(=O)OC)CC[C@]4(C)CC[C@]32C)[C@@]1(C)CCC#N | 4.93% (active)
COc1cc2oc(-c3cccc(NC(=O)c4cc(N)ccc4Cl)c3)cc(=O)c2c(OC)c1OC | 102% (inactive)
O=C(Nc1nonc1-c1ccccc1)c1ccc(C(F)(F)F)cc1 | 72.6% (inactive)
NS(=O)(=O)c1ccc(Nc2nc(N/N=C/c3ccc(Cl)cc3)nc(Nc3ccccc3)n2)cc1 | 87.1% (inactive)
